ELG1 repair inh – blocks ELG1-dependent DNA repair in HEK293T cells; HEK293T ELG1-luciferase reporter, luminescence, 16 h; DNA damage induced by 5-fluorouridine; Potency, µM (series often up to 46.1 µM), without a hit: top-dose activity change, negative = inhibition, usual class: inhibitors; 330,000 compounds, 2.3% hits; AID 504467; also: % is scaled to controls: 0 for no effect and ±100 for the full control effect; nearly all actives have a fitted effect of over 55% in size
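In this reporter screen, reduction of luminescence relative to DMSO vehicle indicated activity. Compounds and 5-fluorouridine were added together to 2,000 cells per well, incubated for 16 hr at 37 °C, then developed with ONE-Glo.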
SW480 rereplic – inducers of DNA re-replication in SW480 colon cancer cells | 340,000 compounds, 1.8% hits | AID 624297 | Potency, µM (top dose mostly 46.1 µM), for inactives: at the top dose re-replication activation, most hits filed as activators | SW480 DNA re-replication, Hoechst DNA content imaging, 48 h; also: % of control where 0% means no effect; nearly all actives have a fitted effect of over 55% in size
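250 cells/well; 23 nL cpd via pin tool; 48 hr, 37 C, 5% CO2; Hoechst 40 min; imager read of total nuclear intensity, ex 405/em 500-530 nm.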
MCF10A rerep – inducers of DNA re-replication in MCF 10A breast cells; AID 624296; MCF 10A DNA re-replication, Hoechst nuclear intensity, 48 h; Potency, µM (series often up to 46.1 µM), without a hit: top-dose activity, positive = re-replication, hits mostly activators; 350,000 compounds, 2.9% hits; also: % of control where 0% means no effect; nearly all actives have a fitted effect of over 50% in size
KB-V1 cytotox – KB-V1 MDR subline cytotoxicity. KB-V1 MDR cells viability, CellTiter-Glo, 72 h. Potency, µM (series often up to 46.1 µM), hits mostly cytotoxic. 400,000 compounds, 3.4% hits; also: % is scaled to controls: 0 for no effect and ±100 for the full control effect; nearly all actives have a fitted effect of over 60% in size
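Potencies derive from concentration-effect curves fitted to normalized luminescence (CellTiter-Glo) of KB-V1 cells treated for 72 h at 37 degrees C in phenol-red-free DMEM containing 10% FBS.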
KB-3-1 cytotox – kills parental KB-3-1 adenocarcinoma cells | AID 1347075 | 400,000 compounds, 1.4% hits | Potency, µM (doses to about 46.1 µM), actives largely listed as cytotoxic | KB-3-1 viability, CellTiter-Glo ATP luminescence, 72 h; also: % is scaled to controls: 0 for no effect and ±100 for the full control effect; nearly all actives have a fitted effect of over 60% in size
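Luminescent ATP read-out (CellTiter-Glo) measures survival of drug-naive KB-3-1 cells after 72 h compound exposure at 37 °C. Titration series was screened from lowest to highest concentration, with DMSO vehicle plates as background controls.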
The depositor's hits bear a star; i = inactive; u = inconclusive; x = no result given. Sampled rows, rich in hits. Any-hit rate of the full collection: about 8.1%. Calls follow the shape of the dose curve; as a rule, active = well fitted curve in the direction sought with a large enough effect; inconclusive = small, poorly fitted or top-dose-only effect, or another doubt; inactive = no such curve, though single readings can be large; an effect the other way counts as inactive or inconclusive. Potency is read from the fitted curve at half-maximal effect.

SMILES | ELG1 repair inh | SW480 rereplic | MCF10A rerep | KB-V1 cytotox | KB-3-1 cytotox
CCCC(=O)Nc1cccc(NC(=O)c2ccc(C)c([N+](=O)[O-])c2)c1 | u | 2% | -4% | i | i
CC1(C)CC(=O)C(N=Nc2ccc(-c3ccccc3)cc2)=C(O)C1 | u | -61% | 0.73µM* | i | i
CC1CCC2(CC1)NC(=O)N(NC(=O)c1cccc(N(C)C)c1)C2=O (stereo not drawn) | 5% | -8% | -8% | i | i
Cc1ccc(NC(=O)Cc2coc3ccc(C(C)C)cc23)cc1Cl | x | x | x | 16µM* | u
CN1CCN(c2ncnc3c2c(-c2ccccc2)cn3-c2ccc(F)cc2)CC1 | -11% | u | u | i | i
COc1ccc2c(c1)O[C@@]1(CCCC[C@@H]1C)CC2=O | 28% | 1% | u | i | u
CCN1C[C@@H]2[C@@H]3C(=O)N(Cc4ccccc4)C(=O)[C@@H]3[C@](Cc3ccccc3)(C1=O)N2C(=O)c1ccc(Cl)cc1 | x | -5% | -1% | u | i
COc1ccc(-c2sc3cc(OC)c(OC)cc3c2C#CCO)cc1 | u | 3.3µM* | 7% | i | i
CSc1nnc(NC(=O)c2nc(S(=O)(=O)Cc3cccc(C)c3)ncc2Cl)s1 | -49% | 21% | 2.1µM* | u | 16µM*
CC(C)C(=O)N1CCN(c2ccccc2NC(=O)COc2ccc(C3CCCCC3)cc2)CC1 | 21µM* | u | 18µM* | x | x
N#Cc1c(-c2ccccc2)c(-c2ccccc2)n(Cc2ccco2)c1NC(=O)c1cccs1 | -1% | 1% | -5% | 5.6µM* | i
Cc1nn(-c2ccccc2)nc1C(=O)Nc1nnc(C(F)(F)F)s1 | 15µM* | -19% | u | u | u
COc1cc(OC)cc(-c2c(Sc3ccccc3)c3cc(-c4ccc(OC)c(F)c4)ccc3n2C)c1 | x | x | x | i | i
COc1ccc(CCNC(=O)c2cccc(-n3cnc4cccnc43)c2C)cc1OC | x | x | x | i | i
NC(=O)c1c(N)[nH]c(C(=O)c2ccccc2)c1-c1ccccc1Br | x | x | x | i | i
Cc1ccc(/C=C2\CCCC3=C2NC(=S)NC3c2ccc(C)cc2)cc1 (stereo not drawn) | 2% | 67% | 23% | 16µM* | u
O=C(NCC(c1ccco1)N1CCc2ccccc21)C(=O)Nc1ccccc1 (stereo not drawn) | 1% | -476% | 12% | i | i
CCc1cc(=O)oc2c(C)c(OCC(=O)Nc3ccc(S(=O)(=O)N(CC)CC)cc3)ccc12 | x | x | x | i | i
CC(SCc1ccccc1)C(=O)Nc1ccc2c(c1)OCO2 (stereo not drawn) | u | -9% | 1% | 18µM* | i
COc1ccc2nccc(C(N)=O)c2c1 | -18% | 0% | -4% | i | i
COc1ccc(N=Cc2sc3ccccc3c2Cl)cc1 | u | u | -13% | i | i
CCN(CC)c1ccc2cc(C#N)c(=O)oc2c1 | 10% | 1% | 9% | i | i
Cc1ccc(C)c(N2CCN(C(=O)c3ccc4nc(-c5ccco5)c(-c5ccco5)nc4c3)CC2)c1 | u | 18µM* | u | u | 18µM*
O=C1/C(=C/c2ccncc2)Cc2ccccc21 | 3% | -2% | -10% | i | i
Cc1cccc(NC(=O)c2ccc(NCC3CCCO3)c([N+](=O)[O-])c2)c1 (stereo not drawn) | u | -59% | -5% | 4.1µM* | i
SMILES | ELG1 repair inh | SW480 rereplic | MCF10A rerep | KB-V1 cytotox | KB-3-1 cytotox
CCCCOc1ccccc1C1C(C(=O)OC)=CN(CC)C=C1C(=O)OC | -10% | 12µM* | u | i | i
COc1cccc(NC(=S)NC(Cc2ccccc2)c2ccccc2)c1 (stereo not drawn) | x | x | x | u | i
CCCN1CCC2(CC1)C(C#N)=C(N)Oc1c2sc2nc(C)cc(C)c12 | 3% | -4% | 3% | i | i
O=C(CNC(=O)c1ccc(Br)o1)NCc1ccc(F)cc1 | 7% | 28% | u | i | i
COc1cccc(/C=C(/C(=O)OCC(=O)NC2CCCC(C)C2C)c2ccccc2)c1 (stereo not drawn) | u | -16% | 18µM* | i | i
CCN(CC)c1ccc(NC(=O)COc2ccccc2C#N)cc1S(=O)(=O)Nc1ccc(OC)cc1 | 0% | u | u | 3.7µM* | i
Cc1ccc(-n2c(=O)c3cccnc3n2CC(=O)Nc2ccc(Br)cc2)cc1C | x | x | x | i | i
O=C(NC1CCCCC1)C(c1ccc2ncccc2c1)N(Cc1ccccc1)C(=O)c1cccs1 (stereo not drawn) | -28% | u | u | 23µM* | i
N#CC1=C(N)Oc2c(ccc3ccccc23)C1c1ccsc1 (stereo not drawn) | u | u | u | u | 6.5µM*

Screening results deposited in PubChem by National Center for Advancing Translational Sciences (NCATS).
